The whole screen tested about 310,000 compounds, of which about 14,000 (4.5%) showed an effect of 50% or more. The effect is printed as a negative number. What follows is part of a selection rich in strong results, with near analogues and random picks from the rest.
target: human ether-à-go-go-related gene (hERG) potassium channel (human, UniProt Q12809); assay: primary screen, population patch clamp on CHO cells stably expressing hERG; higher = less effect of the substance
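Also: peak tail current of the secondary pulse compared with the same well before compound.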

Sequence of human ether-à-go-go-related gene (hERG) potassium channel (Q12809 whole entry, looked up): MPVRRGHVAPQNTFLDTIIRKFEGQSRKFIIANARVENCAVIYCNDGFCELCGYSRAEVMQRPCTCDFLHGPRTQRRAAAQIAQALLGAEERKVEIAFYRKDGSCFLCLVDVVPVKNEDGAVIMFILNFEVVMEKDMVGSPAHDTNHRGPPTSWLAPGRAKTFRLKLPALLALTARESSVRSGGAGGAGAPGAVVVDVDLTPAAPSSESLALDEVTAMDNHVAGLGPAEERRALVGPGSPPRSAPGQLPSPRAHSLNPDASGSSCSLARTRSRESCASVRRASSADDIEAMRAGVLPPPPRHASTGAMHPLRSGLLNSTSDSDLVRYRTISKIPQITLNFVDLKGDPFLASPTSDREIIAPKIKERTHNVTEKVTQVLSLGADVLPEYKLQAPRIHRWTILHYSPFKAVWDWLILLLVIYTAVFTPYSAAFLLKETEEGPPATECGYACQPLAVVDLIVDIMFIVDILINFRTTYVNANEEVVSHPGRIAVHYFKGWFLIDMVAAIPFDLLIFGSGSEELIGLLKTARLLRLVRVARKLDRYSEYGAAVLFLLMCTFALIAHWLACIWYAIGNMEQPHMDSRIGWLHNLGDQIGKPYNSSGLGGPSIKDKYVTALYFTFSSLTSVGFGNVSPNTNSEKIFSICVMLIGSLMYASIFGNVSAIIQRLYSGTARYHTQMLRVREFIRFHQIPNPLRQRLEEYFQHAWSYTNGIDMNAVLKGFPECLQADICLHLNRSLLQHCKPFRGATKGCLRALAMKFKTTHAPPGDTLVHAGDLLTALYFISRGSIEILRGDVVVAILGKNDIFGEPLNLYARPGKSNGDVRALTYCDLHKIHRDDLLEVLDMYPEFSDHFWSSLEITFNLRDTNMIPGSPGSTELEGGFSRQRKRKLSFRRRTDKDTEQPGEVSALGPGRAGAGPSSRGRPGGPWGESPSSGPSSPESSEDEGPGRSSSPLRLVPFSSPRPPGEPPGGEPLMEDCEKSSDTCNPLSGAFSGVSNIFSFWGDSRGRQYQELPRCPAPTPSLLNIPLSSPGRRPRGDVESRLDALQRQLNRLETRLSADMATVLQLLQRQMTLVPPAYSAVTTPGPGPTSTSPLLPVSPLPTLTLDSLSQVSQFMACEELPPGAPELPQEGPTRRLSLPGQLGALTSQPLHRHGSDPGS

SMILES | hERG current change (%, negative = inhibition) at 10uM
COc1cc(NC(=S)NC2CC2)c(OC)cc1Cl | -1.86%
CCOC(=O)c1oc2ccccc2c1NC(=O)COC | -12.2%
COc1ccc(C)cc1S(=O)(=O)Nc1ccc(F)cc1 | -1.24%
CCCCn1c(-c2cccc(Br)c2)nc2cc3[nH]c(=O)c(C(C)C)nc3cc21 | 4.08%
COc1ccccc1N1CCN(Cc2cccc(OC)c2OC)CC1 | -12.5%
O=C1Nc2ccccc2/C1=C/c1cnc(-c2ccccc2)[nH]1 | 26.2%
CCn1cc(CN2CCC(n3nccc3NC(=O)C3CCCC3)CC2)cn1 | -6.15%
O=C(NCCCN1CCOCC1)c1cccc(S(=O)(=O)N2CCN(c3ccccc3)CC2)c1 | -71.8%
Cc1ccc2nc(N3CCN(C(=O)c4ccc(F)cc4)CC3)c(C#N)cc2c1 | -73.6%
O=C(O)C1CCCCC1C(=O)Nc1ccccc1Cl (centres unmarked) | 15.1%
CC(=O)c1cc(CN2CCN(Cc3ccc(C)cc3)C(CCO)C2)cs1 (centres unmarked) | -55%
Cn1c(NC(=O)c2ccco2)c(-c2ccccc2)c(=O)c2ccccc21 | 13.6%
N#C/C(=C/c1ccccc1)C(=O)OCC(=O)Nc1ccccc1[N+](=O)[O-] | 8.46%
CC(C)(C)C1=C(C#N)C(c2cccnc2)C(C#N)=C(N)O1 (centres unmarked) | 4.42%
COC(=O)c1sccc1-c1ccc(C(N)=O)o1 | 7.97%
N#Cc1ccc(OCC(=O)OCC(=O)Nc2ccc(N3CCOCC3)cc2)cc1 | -15.3%
Cc1cc(C(=O)N/N=C2\CCCC(C)C2)n[nH]1 (centres unmarked) | 11%
CC(C)C(=O)Nc1ccc(C(=O)NNC(=O)c2ccco2)cc1 | 7.75%

SMILES | hERG current change (%, negative = inhibition) at 10uM
O=C(COC(=O)c1cc(-c2ccccc2Cl)nc2ccccc12)Nc1ncc(C(F)(F)F)cc1Cl | -10.9%
COC(=O)c1nc2ccccn2c1F | 13.2%
O=C1NC(Nc2nc3ccccc3s2)(C(F)(F)F)C(=O)N1C1CCCCC1 (centres unmarked) | -6.17%
O=C(CCN1CCOCC1)Nc1ccc(F)cc1 | -10.5%
COc1cccc(NC(=O)NC2CCN(Cc3nnnn3Cc3ccc4c(c3)OCO4)CC2)c1 | -23.3%
COc1ccc(OC)c(S(=O)(=O)N2CCC(c3nc4ccccc4[nH]3)CC2)c1 | -55.7%
CCOc1cc(CNCCO)ccc1OCC(=O)NC(C)(C)C.Cl | 15.7%
OCC(O)/C=N/Nc1nc2ccccc2s1 (centres unmarked) | 14%
CC(C)CCN1CCN(Cc2ccc(N3CCNC3=O)cc2)CC1CCO (centres unmarked) | -20.1%
CCOc1ccccc1CN1CCN(Cc2ccc3cccc(OC)c3n2)CC1CCO (centres unmarked) | -55.5%
CCCCCCCCCCOC(=O)Cn1c(COc2cccc(C)c2)[n+](C)c2ccccc21.[Cl-] | -76%
Cc1ccc(-c2c(C(=O)N/N=C/c3cccs3)nnn2-c2nonc2N)cc1 | 29.8%
COc1ccccc1N1CCN(C(=O)c2ccc(Cl)c(S(=O)(=O)NCc3ccco3)c2)CC1 | -14.2%
CCOC(=O)C(C(=O)Nc1cccc(C)c1)C1CCCCC1 (centres unmarked) | -6.99%
CCCCn1c(=N)c(S(=O)(=O)c2ccc(Br)cc2)cc2c(=O)n3cccc(C)c3nc21 | 13%
COc1cc(CN2CCN(c3cccc(C)c3C)CC2)cc([N+](=O)[O-])c1O | 23.5%
COc1ccc(CNCc2cc(C)c(OC)cc2C)c(OC)c1.O=C(O)C(=O)O | -54.9%
